Compound activity (PubChem BioAssay)
The entries come from a sample that favours hits as a whole.
IDE exosite FP: displaces the probe from the exo-site of human IDE | P14735 | purified IDE, FL-6b probe fluorescence polarization; active compounds read low | z-score at 20 µM | actives 6.3% (n = 17,000) | AID 1259349;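 active = z-score of -3 or lower, meaning strong loss of probe binding signal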;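 note: His-tagged human IDE residues 42-1019 made in E. coli with 30 nM FL-6b probe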
An asterisk follows results filed as active.

What do the screens show for `COc1cccc(-c2ccc([C@@H]3[C@@H](CO)N4C(=O)CN(C(=O)C5CCOCC5)C[C@H]34)cc2)c1`?
IDE exosite FP: -2.4

Results for OC[C@H]1[C@H](c2ccc(C#Cc3ccccc3)cc2)[C@@H]2CN(CC3CCOCC3)CCCCN12 ?
IDE exosite FP: -3.6*

What do the screens show for `COc1ccccc1NC(=O)N1CCCCN2[C@H](CO)[C@@H](c3ccc(C#Cc4ccccc4)cc3)[C@@H]2C1`?
IDE exosite FP: 3.8

What do the screens show for `Cc1noc(C)c1S(=O)(=O)N1[C@@H]2CNC[C@H]1C2c1ccc(-c2cccc(F)c2)cc1` (some centres not stated)?
IDE exosite FP: -0.44

How did O=C(C1CC1)N1CC(=O)N2[C@H](CO)[C@@H](c3ccc(C#Cc4cccc(F)c4)cc3)[C@H]2C1 do in these assays?
IDE exosite FP: -3.1*

What do the screens show for `O=C(NC[C@@H]1[C@@H](c2ccccc2)[C@H](CO)N1C(=O)Cc1cccnc1)C1CCC1`?
IDE exosite FP: 0.39

What do the screens show for `C[C@H](O)C#Cc1ccc([C@@H]2[C@H]3CN(CC4CCOCC4)CCCCN3[C@H]2CO)cc1`?
IDE exosite FP: -0.28

Results for O=C(C1CC1)N1CC(=O)N2[C@H](CO)[C@H](c3ccc(-c4ccccc4F)cc3)[C@H]2C1 ?
IDE exosite FP: -7.9*

How did Cc1ccccc1S(=O)(=O)N1[C@H](CO)[C@@H](c2ccccc2)[C@@H]1C#N do in these assays?
IDE exosite FP: 3.7

Results for CN(C)C(=O)c1ccc(-c2ccc(C3[C@@H]4CN(Cc5nccs5)C[C@H]3N4)cc2)cc1 (some centres not stated) ?
IDE exosite FP: -2

Results for COc1cccc(C#Cc2ccc([C@H]3[C@H](CO)N4C(=O)CN(C(=O)c5ccncc5)C[C@@H]34)cc2)c1 ?
IDE exosite FP: -8.4*

What do the screens show for `CCCNC(=O)N1CC(=O)N2[C@H](CO)[C@@H](c3ccc(-c4ccc(C)cc4)cc3)[C@H]2C1`?
IDE exosite FP: -3.1*

How did Cc1ccccc1-c1ccc([C@@H]2[C@H]3CN(S(=O)(=O)c4cn(C)cn4)CCCCN3[C@H]2CO)cc1 do in these assays?
IDE exosite FP: -19*

What do the screens show for `O=C(CN1CCOCC1)N1CCCCN2[C@H](CO)[C@@H](c3ccc(C#Cc4ccccc4)cc3)[C@@H]2C1`?
IDE exosite FP: -6.2*

What do the screens show for `O=C(Nc1ccccc1F)N1CCCCN2[C@@H](CO)[C@@H](c3ccc(C#Cc4ccccc4)cc3)[C@@H]2C1`?
IDE exosite FP: -0.93

How did CCC(=O)NC[C@@H]1[C@@H](c2ccc(-c3cccc(F)c3)cc2)[C@@H](CO)N1CC1CC1 do in these assays?
IDE exosite FP: 0.31

How did O=C(Nc1cccc(Cl)c1)N1[C@@H]2CNC[C@H]1C2c1ccc(/C=C/c2ccccc2)cc1 (some centres not stated) do in these assays?
IDE exosite FP: -0.29

What do the screens show for `OC[C@H]1[C@H]2c3ccccc3NC[C@H]2N1CC1CCOCC1`?
IDE exosite FP: 2.4

How did N#C[C@H]1[C@H](c2ccccc2)[C@@H](CO)N1S(=O)(=O)c1ccc(-c2ccccc2)cc1 do in these assays?
IDE exosite FP: 0.17

What do the screens show for `COCC(=O)N1[C@@H](C#N)[C@@H](c2ccccc2C2=CCCC2)[C@@H]1CO`?
IDE exosite FP: 0.55

What do the screens show for `O=C(NCc1ccc(F)cc1)[C@H]1[C@H](CO)[C@H]2Cn3c(cccc3=O)[C@H]2N1C(=O)c1cccnc1`?
IDE exosite FP: -0.14

Results for Cc1noc(C)c1S(=O)(=O)Nc1ccc2c(c1)C(=O)N([C@H](C)CO)C[C@H](C)[C@H](CN(C)C(=O)Nc1cccc3ccccc13)OCCCC[C@H](C)O2 ?
IDE exosite FP: -0.79

Results for COc1ccccc1-c1ccccc1[C@@H]1[C@@H](CO)N(C(=O)C2CCC2)[C@H]1C#N ?
IDE exosite FP: 2.7

Results for O=C(c1cccc(F)c1)N1CC(=O)N2[C@@H](CO)[C@H](c3ccc(-c4ccccc4)cc3)[C@@H]2C1 ?
IDE exosite FP: 2.4

What do the screens show for `CCN1CC(=O)N2[C@H](CO)[C@H](c3ccc(-c4ccccc4F)cc3)[C@@H]2C1`?
IDE exosite FP: -0.055

How did COc1ccccc1-c1ccc([C@H]2[C@@H](CO)N(C(=O)C3CCC3)[C@H]2C#N)cc1 do in these assays?
IDE exosite FP: -2.3

How did C/C=C/c1ccc([C@H]2[C@@H](CO)N(C(=O)COC)[C@H]2CNC(=O)C2CC2)cc1 do in these assays?
IDE exosite FP: -0.41

Results for CO[C@@H]1CN(C)C(=O)c2cc(NC(=O)C3CC3)ccc2OC[C@@H](C)N(Cc2cc(F)ccc2F)C[C@H]1C ?
IDE exosite FP: 0.77

What do the screens show for `CN(C)C(=O)c1ccc(-c2ccc(C3[C@@H]4CN(Cc5cccnc5)C[C@H]3N4)cc2)cc1` (some centres not stated)?
IDE exosite FP: 1.2

How did C[C@H](NC(=O)C[C@H]1CC[C@H]2[C@@H](COC[C@H](O)CN2Cc2ccc(C(F)(F)F)cc2)O1)c1ccccc1 do in these assays?
IDE exosite FP: 0.92

How did O=C(Nc1ccc(F)cc1)N1CC(=O)N2[C@H](CO)[C@H](c3ccc(-c4ccccc4)cc3)[C@@H]2C1 do in these assays?
IDE exosite FP: 1.5

Results for CN(C)C(=O)c1cccc(-c2ccc([C@@H]3[C@@H](C#N)N(C(=O)C4CC4)[C@@H]3CO)cc2)c1 ?
IDE exosite FP: -3.6*

How did CC(C)NC(=O)N1[C@@H]2CNC[C@H]1C2c1ccc(/C=C/c2ccccc2)cc1 (some centres not stated) do in these assays?
IDE exosite FP: -1.7

How did O=C(Nc1ccc(F)cc1)N1CC(=O)N2[C@H](CO)[C@@H](c3ccc(-c4cccc(F)c4)cc3)[C@H]2C1 do in these assays?
IDE exosite FP: -1.3

Results for Cc1cccc(-c2ccc([C@H]3[C@@H](CO)N4CCCCN(Cc5cccnc5)C[C@@H]34)cc2)c1 ?
IDE exosite FP: -1.8

Results for CCC(=O)N1CC(=O)N2[C@H](CO)[C@H](c3ccc(-c4cccnc4)cc3)[C@@H]2C1 ?
IDE exosite FP: -1.1

How did CCCC#Cc1ccc([C@@H]2[C@H]3CN(Cc4cncnc4)CCCCN3[C@H]2CO)cc1 do in these assays?
IDE exosite FP: 2.9

How did O=C(c1ccccn1)N1CC(=O)N2[C@H](C1)[C@H](c1ccc(C#Cc3ccccc3)cc1)[C@@H]2CO do in these assays?
IDE exosite FP: -6.4*

What do the screens show for `O=C(C[C@H]1CC[C@@H]2NC[C@@H](O)COC[C@H]2O1)NCc1ccc2c(c1)OCO2`?
IDE exosite FP: 1

What do the screens show for `CN(C)CC(=O)N1CCCCN2[C@@H](CO)[C@@H](c3ccc(-c4ccccc4)cc3)[C@@H]2C1`?
IDE exosite FP: -0.78

What do the screens show for `COc1ccc(-c2ccc([C@H]3[C@H]4CN(Cc5ccccc5)CC(=O)N4[C@H]3CO)cc2)cc1`?
IDE exosite FP: 0.77

How did COc1ccc(-c2ccc([C@@H]3[C@@H](CO)N4CCCCN(C(=O)c5ccc6c(c5)OCO6)C[C@H]34)cc2)cc1 do in these assays?
IDE exosite FP: 4.3

How did COC(=O)c1ccc(CN2CC(=O)N3[C@@H](CO)[C@@H](c4ccc(-c5ccccc5F)cc4)[C@@H]3C2)cc1 do in these assays?
IDE exosite FP: -0.91

How did Cc1cccc(-c2ccc([C@@H]3[C@@H](CO)N4C(=O)CN(C(=O)c5ccccc5)C[C@H]34)cc2)c1 do in these assays?
IDE exosite FP: -1.4

Results for CC(C)C(=O)Nc1ccc2c(c1)C(=O)N(C)[C@H]1CC[C@@H](CC(=O)NCCc3ccccc3)O[C@@H]1CO2 ?
IDE exosite FP: -0.65

Results for COc1ccccc1C#Cc1ccc([C@H]2[C@@H](CO)N3CCCCN(C(=O)C4CCC4)C[C@H]23)cc1 ?
IDE exosite FP: -10*
